Measured values taken from PubChem BioAssay (EPA / NIEHS).
Where “and” joins values, the source holds several entries; their conditions need not be identical. Equal values may be shown once. Some compounds were tested as several samples or in several runs, with calls that do not always agree. Calls of active or inactive are those of the source. The calls were made as follows: active = hit-call score of the fitted dose curve at least 0.9, where 1 is the maximum; inactive = score below 0.9.

What was measured:
[1] = read-out: Interleukin-6 (IL6), IL6 (gene 3569); experiment: BSK_CASM3C_IL6: BioMAP Diversity Plus: CASM3C Assay for Interleukin-6 (IL6) Biomarker Activity for (AID 2283040); details: primary human coronary artery smooth muscle cells; actives raise or lower the signal
[2] = read-out: Tissue plasminogen activator (tPA), PLAT (gene 5327); experiment: BSK_BE3C_tPA: BioMAP Diversity Plus: BE3C Assay for Tissue plasminogen activator (tPA) Biomarker Activity (AID 2283041); details: primary human bronchial epithelial cells; actives raise or lower the signal
How it was run: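 Gain- or loss-of-signal in tPA, measured by ELISA, derived by bidirectional fitting against DMSO. Cells: human primary bronchial epithelial; read at 24 h after chemical dosing.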

[3] = read-out: Interleukin-8 (IL8), CXCL8 (gene 3576); experiment: BSK_CASM3C_IL8: BioMAP Diversity Plus: CASM3C Assay for Interleukin-8 (IL8) Biomarker Activity (AID 2283042); details: primary human coronary artery smooth muscle cells; actives raise or lower the signal;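 also: IL-8 protein level quantified by ELISA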
[4] = read-out: Human Leukocyte Antigen - DR isotype (HLADR), HLA-DRA (gene 3122); experiment: BSK_CASM3C_HLADR: BioMAP Diversity Plus: CASM3C Assay for Human Leukocyte Antigen - DR isotype (HLADR) Biomarker Activity (AID 2283043); details: primary human coronary artery smooth muscle cells; actives raise or lower the signal;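 also: cell-surface HLA-DR protein level quantified by ELISA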
[5] = read-out: Macrophage colony-stimulating factor (MCSF), CSF1 (gene 1435); experiment: BSK_CASM3C_MCSF: BioMAP Diversity Plus: CASM3C Assay for Macrophage colony-stimulating factor (MCSF) Biomarker Activity (AID 2283044); details: primary human coronary artery smooth muscle cells; actives raise or lower the signal;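 also: M-CSF protein amount quantified by ELISA after 24 h exposure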
[6] = read-out: Low-density lipoprotein receptor (LDLR), LDLR (gene 3949); experiment: BSK_CASM3C_LDLR: BioMAP Diversity Plus: CASM3C Assay for Low-density lipoprotein receptor (LDLR) Biomarker Activity (AID 2283045); details: primary human coronary artery smooth muscle cells; actives raise or lower the signal;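 also: LDLR protein level on the cell surface quantified by ELISA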
[7] = read-out: Monocyte Chemoattractant Protein-1 (MCP1), CCL2 (gene 6347); experiment: BSK_CASM3C_MCP1: BioMAP Diversity Plus: CASM3C Assay for Monocyte Chemoattractant Protein-1 (MCP1) Biomarker Activity (AID 2283046); details: primary human coronary artery smooth muscle cells; actives raise or lower the signal;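 also: MCP-1 level quantified by ELISA 24 h after dosing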
[8] = BSK_CASM3C_Proliferation: Cell Proliferation Assessment in the BioMAP Diversity Plus: CASM3C Assay (AID 2283047); details: primary human coronary artery smooth muscle cells;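 also: sulforhodamine B total protein stain as relative cell number at 560 nm; sub-confluent cells exposed 48 h before staining; fitted both ways against DMSO so gain or loss of cell number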
[9] = read-out: Monokine induced gamma interferon (MIG), CXCL9 (gene 4283); experiment: BSK_CASM3C_MIG: BioMAP Diversity Plus: CASM3C Assay for Monokine induced gamma interferon (MIG) Biomarker Activity (AID 2283048); details: primary human coronary artery smooth muscle cells; actives raise or lower the signal;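 also: MIG protein level measured by ELISA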
[10] = read-out: serum amyloid A (SAA), SAA1 (gene 6288); experiment: BSK_CASM3C_SAA: BioMAP Diversity Plus: CASM3C Assay for serum amyloid A (SAA) Biomarker Activity (AID 2283049); details: primary human coronary artery smooth muscle cells; actives raise or lower the signal;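 also: SAA protein level quantified by ELISA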

Measured: AC50

O=S1(=O)CC(Cl)(Cl)C(Cl)(Cl)C1
active: [1] 1.44 µM | [2] 0.964 µM | [3] 1.3 µM | [4] 0.421 µM | [5] 0.908 µM | [6] 0.389 µM | [7] 1.11 µM | [8] 0.113 µM | [9] 2.22 µM | [10] 0.764 µM

NC(=O)c1c(Cl)cccc1Cl
inactive: all assays above

CCOC(=O)C=Cc1ccccc1
inactive: all assays above

CCCCOCCOCCO
inactive: all assays above

C=C1CC/C=C(\C)CC[C@@H]2[C@@H]1CC2(C)C
inactive: all assays above

C=C(F)C(=O)OC(C(F)(F)F)C(F)(F)F
inactive: all assays above

CCCCCCCCCCCCS
active: [4] 33.8 µM | [7] 3.97 µM | [8] 24.4 µM
inactive: all other assays above

CC(C)(C)c1cccc(O)c1
inactive: all assays above

CC(C)(CO)CO
inactive: all assays above

CC(C)Cc1ccc(C(C)C(=O)O)cc1 (stereo unspecified)
active: [1] 5.55 µM | [8] 0.2 µM
inactive: all other assays above

C[C@]12CC[C@@H]3c4ccc(O)cc4CC[C@H]3[C@@H]1CC[C@@H]2O
active: [5] 3.24 µM | [8] 13.4 µM | [9] 12.2 µM
inactive: all other assays above

CCOC(=O)CCCCCCCCC(=O)OCC
inactive: all assays above

CCCCCCCC1CCCC1=O (stereo unspecified)
inactive: [3]
active: [1] 31 µM | [2] 33.4 µM | [4] 35.2 µM | [5] 31.9 µM | [6] 30.5 µM | [7] 34.3 µM | [8] 31.2 µM | [9] 31.8 µM | [10] 36.2 µM

C=C(C)C(=O)OCCC(F)(F)C(F)(F)C(F)(F)C(F)(F)C(F)(F)C(F)(F)C(F)(F)C(F)(F)F
inactive: all assays above

CCCCCCCCCC(=O)OCC
active: [1] 31.8 µM | [2] 20 µM | [3] 37 µM | [4] 32.5 µM | [5] 31.4 µM | [6] 36.4 µM | [7] 31.9 µM | [8] 20 µM | [9] 31.5 µM | [10] 31.8 µM

O=C1OC2(c3ccc(O)cc3Oc3cc(O)ccc32)c2ccccc21
inactive: all assays above

O=C(O)C(F)(F)OC(F)(F)C(F)(F)OC(F)(F)C(F)(F)C(F)(F)C(F)(F)F
active: [2] 12.4 µM | [7] 48 µM
inactive: [1] | [2] | [3] | [4] | [5] | [6] | [7] | [8] | [9] | [10]

C=CC(=O)OCC(CO)(COC(=O)C=C)COC(=O)C=C
inactive: [2]
active: [1] 0.835 µM | [3] 1.25 µM | [4] 0.567 µM | [5] 1.07 µM | [6] 1.31 µM | [7] 0.792 µM | [8] 0.302 µM | [9] 1.24 µM | [10] 5.46 µM

CC=CC(=O)C1=C(C)C=CCC1(C)C
inactive: all assays above

CC(C)CCCC(C)(C)O
inactive: all assays above

CC(=O)OC(C)(C)C1CC=C(C)CC1 (stereo unspecified)
active: [2] 27.7 µM | [4] 31.5 µM | [5] 35.3 µM | [7] 32.6 µM | [8] 29.6 µM
inactive: [1] | [3] | [6] | [9] | [10]

c1ccc(Sc2ccccc2)cc1
active: [2] 20 µM | [4] 20 µM | [5] 14.9 µM | [10] 20 µM
inactive: all other assays above

CC1=CC(C)C(C=O)C(C)C1 (stereo unspecified) (tested in a mixture with another compound)
inactive: all assays above

c1ccc(OCCOc2ccccc2)cc1
inactive: all assays above

O=C(c1ccc(OCCN2CCCCC2)cc1)c1c(-c2ccc(O)cc2)sc2cc(O)ccc12
active: [1] 20.1 µM | [2] 20 µM | [4] 26.1 µM | [6] 6.83 µM | [8] 23 µM
inactive: [3] | [7] | [9] | [10]

O=S(=O)(O)C(F)(F)C(F)(F)OC(F)(F)C(F)(F)F
active: [10] 44.9 µM and 20 µM
inactive: all other assays above

CCCCN(CCO)CCO
inactive: all assays above

O=C(O)C(F)(F)C(F)(F)C(F)(F)C(F)(F)C(F)(F)C(F)(F)C(F)(F)C(F)F
inactive: all assays above

C#C[C@]1(O)CC[C@H]2[C@@H]3CCc4cc(O)ccc4[C@H]3CC[C@@]21C
active: [6] 29.2 µM | [7] 2.14 µM | [8] 7.37 µM | [10] 0.935 µM
inactive: all other assays above

OCC(F)(OC(F)(F)C(F)(OC(F)(F)C(F)(F)C(F)(F)F)C(F)(F)F)C(F)(F)F (stereo unspecified)
inactive: all assays above

COc1ccccc1NC(=O)CC(C)=O
inactive: all assays above

CC/C(=C(\c1ccccc1)c1ccc(OCCN(C)C)cc1)c1ccccc1
active: [1] 27.3 µM and 32.2 µM | [2] 7.72 µM and 14 µM | [3] 30.9 µM and 15.7 µM | [4] 28.8 µM and 9.17 µM | [5] 21 µM and 15.7 µM | [6] 31.8 µM and 34.2 µM | [7] 27.4 µM and 25.9 µM | [8] 12.7 µM and 6.94 µM | [9] 31.5 µM and 32 µM | [10] 28.1 µM and 11.7 µM

CC(=O)CCC=C(C)CCC=C(C)C
active: [8] 0.197 µM
inactive: all other assays above

CC1(C)[C@H](C=C(Cl)Cl)[C@H]1C(=O)OCc1cccc(Oc2ccccc2)c1
inactive: all assays above

CCn1cc(C(=O)O)c(=O)c2ccc(C)nc21
inactive: all assays above

COC(=O)c1ccc(C(=O)OC)cc1
inactive: all assays above

CC(=O)OCC=C(C)CCC=C(C)CCC=C(C)C
active: [2] 3.97 µM
inactive: all other assays above

c1ccc2c(c1)-c1ccc3ccc4cccc5cc-2c1c3c45
inactive: all assays above

CCCO[Si](OCCC)(OCCC)OCCC
inactive: all assays above

Nc1ccc(N)c([N+](=O)[O-])c1
active: [7] 7.95 µM
inactive: all other assays above

OCCN1CCOCC1
inactive: all assays above

CC(=O)c1ccc(C)cc1
inactive: all assays above

CCC(=O)OCC=Cc1ccccc1
inactive: all assays above

C=C(C)C(N)=O
inactive: all assays above
